Data published in the supplement of paper PMC3334620.
Over roughly 33,000 sequences, “E-score (-0.5 to 0.5)” has its median near -0.016; the highest 2% begin near 0.32. Only a selection was taken, and the highest values are over-represented in it overall.

molecular target: T1, Stp1 (UniProt B3LFK1); test: PBM E-score (8-mer binding enrichment) (E-score (-0.5 to 0.5)); higher = stronger / more preferred TF binding; conditions: protein concentration: 200 nM; construct: GST-full length
T1 sequence: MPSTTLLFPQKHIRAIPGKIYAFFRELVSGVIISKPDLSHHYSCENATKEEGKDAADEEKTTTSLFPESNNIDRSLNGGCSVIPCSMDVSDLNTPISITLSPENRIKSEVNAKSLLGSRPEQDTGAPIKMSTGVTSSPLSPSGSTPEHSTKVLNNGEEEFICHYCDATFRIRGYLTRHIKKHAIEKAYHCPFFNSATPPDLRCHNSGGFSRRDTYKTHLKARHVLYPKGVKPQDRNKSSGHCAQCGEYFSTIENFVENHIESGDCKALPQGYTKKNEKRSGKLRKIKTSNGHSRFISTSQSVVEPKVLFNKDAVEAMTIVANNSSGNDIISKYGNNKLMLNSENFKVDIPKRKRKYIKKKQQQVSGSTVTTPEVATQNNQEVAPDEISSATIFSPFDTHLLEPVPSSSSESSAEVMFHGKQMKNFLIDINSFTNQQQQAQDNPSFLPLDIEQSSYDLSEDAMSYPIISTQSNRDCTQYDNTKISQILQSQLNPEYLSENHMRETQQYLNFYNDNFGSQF
Procedure: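 Universal 'all 10-mer' protein binding microarrays (Agilent AMADID 015681) probed with GST-tagged S. cerevisiae TFs (full-length or DBD) made by in vitro transcription/translation (PURExpress), about 100-200 nM. Bound TF was detected with fluorescent anti-GST. Each ungapped 8-mer (which stands for itself and its reverse complement) is scored by the PBM enrichment score (E-score), a modified Wilcoxon-Mann-Whitney statistic from -0.5 to +0.5, computed with the Universal PBM Analysis Suite. Scale: above 0.35 generally sequence-specific binding.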

Sequence	PBM E-score
GGCGCTGA	0.327
GATGCCGC	0.466
GGGCACAA	0.202
ACGGCCGC	0.406
CGCCGTAG	0.465
ACTATACC	-0.017
CAGAGCCG	0.338
AAGTTATC	-0.0807
CAGCACGG	0.333
CGGCACTC	0.365
AAGTGACG	-0.00161
AATGGTCT	-0.0756
ACGGGGCG	0.366
ACGGCAGC	0.406
ACGTCGTG	-0.00714
ACTGGAAG	-0.2
AGTCATTG	-0.381
CGAGCCCA	-0.215
AACGATTG	0.0458
ATAAGCCG	0.0578
CCTACGCC	-0.0289
ATTCTACA	0.221
CACGCCGC	0.417
ACAGCCGA	-0.0659
CCACGTGC	0.215

Sequence	PBM E-score
CCGCCCCG	0.273
AAGCGCTT	0.0783
AATGGCAG	0.0303
AGGCAACA	0.143
CCGCTCTC	-0.0569
GCCATGCC	0.324
GGGCAGAA	0.0536
GCCGTCGA	0.278
CACAAGCA	-0.0847
TGGCGTAA	0.0095
CTTGGCAA	-0.119
GCCGCCGC	0.424
GAGACGGC	0.411
CCCCAGTC	-0.324
CGACGGCA	0.299
CACGCGGG	0.143
AAAATGCC	0.352
CCTTTCCG	0.0145
CGAACAGA	0.0325
AGCCCTGC	0.0478
CGTACGCC	0.233
ACGAGCCT	-0.0868
AGAAAGCA	0.158
AATATAAG	0.32
CCAACGGC	0.316

Sequence	PBM E-score
ACCATGCC	0.199
ATTCGCCG	0.328
CATACTTA	-0.00908
AACGCTCC	-0.122
TAAATCAA	0.0833
AAAACAAA	0.128
CAATACGC	0.175
TCACGGAA	0.173
CCACCTAG	-0.373
CGCGCGCG	0.405
AGGCGCGC	0.308
AGACGGGA	-0.12
CAGCTACG	-0.14
CGGCGGGA	0.207
AAGGCGAA	0.197
ATGGCAAC	0.289
ATACGGGA	0.125
TAACGCCA	0.133
ACTGCCGG	0.0822
CTCGGCGC	0.382
TCGGCACA	0.135
GCATTTCC	0.146
CCCTTCTC	-0.259
AGTGAACC	0.00324
AAGGCAGG	-0.236

Sequence	PBM E-score
AACGCATG	-0.0148
AGCACCGA	0.0493
ATAGTTCG	0.0223
ACAGCTCT	-0.306
ATGTGGCA	0.27
AGGCGCCA	0.353
GGACAATA	0.0607
GAAAGGCC	0.272
GTCGCAAA	0.155
GAATGCCA	0.134
GATGCCCC	-0.129
CGGCTTCA	0.368
CGACGGAG	-0.147
ACCGGCTA	-0.0689
CTCTACCA	-0.0433
ACGACCGT	-0.11
AAGGCATT	0.322
CGCCTTCC	0.206
CGCCTTTA	0.129
CCGAGCCA	-0.0385
ACGGAATA	0.0278
GACGGGAC	-0.203
AGGGACAT	0.0229
CTGAAAGC	0.0435
CCGCACGG	0.448

Sequence	PBM E-score
CAGCCAGC	-0.244
CGAGGCCA	-0.178
ATTGCCGA	0.177
AGCCGCGC	0.424
AAAGCGGA	0.0227
ATGCGGAA	0.164
ACCGTGGG	-0.27
CAGCGATC	-0.127
TGGCAACA	0.195
AGCATTAC	-0.0767
TAATTTCA	0.242
GAAAAGGC	0.145
GGAAAAAA	0.149
AACACCCG	0.151
CAAGATCA	0.101
AAACGGTG	0.1
AGCCGTGA	0.343
ATGGATTA	-0.0582
CCCCGCCG	0.0774
CACCGTGA	-0.114
TCCGGCGA	0.1
AACAGTGT	-0.102
AAGCCGCG	0.418
AGGCGGCA	0.369
CACAATGC	0.00061

Sequence	PBM E-score
AGATGCCT	0.107
AATGGCGC	0.253
CCGCGCTC	0.235
ATGGCATC	0.186
GAAAGGCA	0.376
CGAGCCGC	0.385
GCAGTGCA	-0.0796
ACGCCGGA	0.00769
CTCACAAA	0.109
CAACGGCA	0.402
ACCGCGGT	-0.3
CCCTTGTA	-0.178
CCCTGTCG	0.0867
GCCGTTCA	0.441
ACGCCTCA	0.313
TGCCGCAA	0.333
AGAGTACA	0.04
CGGCAATA	0.352
GCGGCGCA	0.463
GTCGCAAC	-0.0752
AGAACGGA	0.102
GGGCGGGA	-0.11
GGGCGTCA	-0.037
AGACGGAA	0.106
GCTTAGAC	-0.11

Sequence	PBM E-score
CTCCCTGC	-0.293
CCCGTAAC	-0.112
CTCGCCGC	0.353
CGCGAGGC	0.421
AGGGCGCG	0.369
CGCACCAA	0.213
CACGAGGA	0.102
ATCTTGAG	-0.0881
GGATGTGA	-0.084
ATCAGTTG	0.00725
ATCACGGA	-0.0235
AGGACGGA	-0.161
GGGCGCCA	0.309
ATGGCGAA	0.139
GCCGTACA	0.459
AGCCGTTG	0.26
AGCTAACC	-0.159
CAACGGGG	-0.104
AAAGGCGA	0.0862
GGTGCCGA	0.288
GAGGCCAA	-0.164
TAACCACA	-0.022
